{"source": "PubChem BioAssay (EPA / NIEHS)", "note": "Calls of active or inactive are those of the source. Rule for the calls, unless noted: active = hit-call score of the fitted dose curve at least 0.9, where 1 is the maximum; inconclusive = response in the unintended direction; inactive = score below 0.9.", "data": [{"assay": "CEETOX_H295R_MTT_cell_viability: Viability Assessment in the CeeTox HT-H295R MTT Assay (AID 2283718; active = hit-call score of the fitted dose curve at least 0.9, where 1 is the maximum; inactive = score below 0.9;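 for AC50: curve fitted both ways so AC50 may mark viability loss or gain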)", "method_in_brief": "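H295R cells prestimulated 48 h with 10 uM forskolin, then exposed 48 h to test chemical (0.1% DMSO final). Viability by MTT (0.5 mg/ml, 4 h, 37 C), absorbance 570/650 nm; percent change versus DMSO, bidirectional fit.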", "values": [{"smiles": "Cc1cc(N=Nc2ccccc2C)ccc1N", "outcome": "inactive"}, {"smiles": "Nc1ccc(Oc2ccc(N)cc2)cc1", "outcome": "inactive"}, {"smiles": "COP(=S)(OC)SCN1C(=O)c2ccccc2C1=O", "outcome": "inactive"}, {"smiles": "CNC(=O)Oc1cccc2c1OC(C)(C)C2", "AC50": "1.52 µM (active)"}, {"smiles": "CCC(C)c1ccc(O)cc1", "note": "(stereo not drawn)", "outcome": "inactive"}, {"smiles": "C=CCc1ccc2c(c1)OCO2", "outcome": "inactive"}, {"smiles": "CCOC(=O)[C@]1(c2ccccc2)Oc2ccccc2[C@@H]1N", "outcome": "inactive"}, {"smiles": "Nc1ccc(N=Nc2ccccc2)cc1", "outcome": "inactive"}, {"smiles": "CCOc1cccc(C2(N3CCN(c4ccccc4)CC3)CCC(C)CC2)c1", "note": "(stereo not drawn)", "outcome": "inactive"}, {"smiles": "O=C(Nc1ccccc1)c1ccccc1I", "outcome": "inactive"}]}, {"assay": "Tanguay_ZF_120hpf_ActivityScore_legacy: (Legacy) Oregon State University Tanguay Lab 120 Hour Post-fertilization zebrafish Assay Score for Activity (AID 2283742);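 for AC50: static exposure from 6 hpf until 120 hpf at 28 °C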", "method_in_brief": "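Tropical 5D wild-type zebrafish embryos, dechorionated with pronase at 4 hpf, were exposed singly from 6 hpf to 120 hpf statically at 28C in 0.64% DMSO. Malformations and mortality were scored as binary by brightfield, with the activity score combining 18 morphology components.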", "values": [{"smiles": "CC(O)CCO", "note": "(stereo not drawn)", "outcome": "inactive"}, {"smiles": "O=C1CCCO1", "outcome": "inactive"}, {"smiles": "N#CC(Br)Br", "outcome": "inactive"}, {"smiles": "O=C(N[C@H](c1ccccc1)[C@@H]1CN2CCC1CC2)c1c(Cl)ccc(C(F)(F)F)c1Cl", "AC50": "28.3 µM (active)"}, {"smiles": "Cc1cc(N=Nc2ccccc2C)ccc1N", "AC50": "33.3 µM (active)"}, {"smiles": "Clc1ccc(Cl)c(Cl)c1", "outcome": "inactive"}, {"smiles": "CC(C)(OOC(C)(C)c1ccccc1)c1ccccc1", "outcome": "inactive"}, {"smiles": "CCN(CC)N=O", "outcome": "inactive"}, {"smiles": "CCC12COCN1COC2", "outcome": "inactive"}, {"smiles": "Nc1ccc(Oc2ccc(N)cc2)cc1", "outcome": "inactive"}, {"smiles": "OCCOCCO", "outcome": "inactive"}, {"smiles": "CCNS(=O)(=O)C(F)(F)C(F)(F)C(F)(F)C(F)(F)C(F)(F)C(F)(F)C(F)(F)C(F)(F)F", "AC50": "31.2 µM (active)"}, {"smiles": "O=Cc1ccco1", "outcome": "inactive"}, {"smiles": "COP(=S)(OC)SCN1C(=O)c2ccccc2C1=O", "outcome": "inactive"}, {"smiles": "CNC(=O)Oc1cccc2c1OC(C)(C)C2", "outcome": "inactive"}, {"smiles": "CS(=O)(=O)NC(=O)c1cc(Oc2ccc(C(F)(F)F)cc2Cl)ccc1[N+](=O)[O-]", "outcome": "inactive"}, {"smiles": "[O-][Cl+]O", "outcome": "inactive"}, {"smiles": "CCC(C)c1ccc(O)cc1", "note": "(stereo not drawn)", "outcome": "inactive"}, {"smiles": "COC(=O)c1ccccc1N", "outcome": "inactive"}, {"smiles": "Cc1ccc(N)cc1", "outcome": "inactive"}, {"smiles": "C=CCc1ccc2c(c1)OCO2", "outcome": "inactive"}, {"smiles": "Nc1cc(Cl)cc(C(=O)O)c1Cl", "outcome": "inactive"}, {"smiles": "CCOC(=O)[C@]1(c2ccccc2)Oc2ccccc2[C@@H]1N", "outcome": "inactive"}, {"smiles": "Nc1ccc(N=Nc2ccccc2)cc1", "outcome": "inactive"}, {"smiles": "CN(C)c1ccc(C(=O)c2ccc(N(C)C)cc2)cc1", "AC50": "32.1 µM (active)"}, {"smiles": "CCOc1cccc(C2(N3CCN(c4ccccc4)CC3)CCC(C)CC2)c1", "note": "(stereo not drawn)", "outcome": "inactive"}, {"smiles": "C[N+](C)(C)CC1CO1", "note": "(stereo not drawn)", "outcome": "inactive"}, {"smiles": "O=C(Nc1ccccc1)c1ccccc1I", "AC50": "11.6 µM (active)"}]}]}
